Results on 8 molecules are retold here after PubChem BioAssay (Tox21).

Values without a mark were called inactive. Records with an inconclusive call do not appear. The source made the active and inactive calls. Unless noted, calls come from the whole dose curve; as a rule, active = well fitted curve in the direction sought with a large enough effect in the repeat runs; inconclusive = weak or mixed curves; inactive = no such curve, though single readings can be large; an effect the other way counts as inactive or inconclusive.

In test [1] the target is Nuclear receptor subfamily 1 group I member 3 (Homo sapiens) (UniProt Q14994). The test can be described thus: qHTS assay to identify small molecule agonists of the constitutive androstane receptor (CAR) signaling pathway (AID 1224839). Note: nearly all actives have a fitted effect of over 15% in size. In a few lines: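 A 15-concentration quantitative screen uses HepG2 cells co-transfected stably with human CAR and CYP2B6-2.2kb reporter. Treatment lasts 24 h with 0.75 uM PK11195 final present; ONE-Glo luminescence is the signal.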
Chain of Nuclear receptor subfamily 1 group I member 3 (Homo sapiens) (Q14994 whole entry, looked up): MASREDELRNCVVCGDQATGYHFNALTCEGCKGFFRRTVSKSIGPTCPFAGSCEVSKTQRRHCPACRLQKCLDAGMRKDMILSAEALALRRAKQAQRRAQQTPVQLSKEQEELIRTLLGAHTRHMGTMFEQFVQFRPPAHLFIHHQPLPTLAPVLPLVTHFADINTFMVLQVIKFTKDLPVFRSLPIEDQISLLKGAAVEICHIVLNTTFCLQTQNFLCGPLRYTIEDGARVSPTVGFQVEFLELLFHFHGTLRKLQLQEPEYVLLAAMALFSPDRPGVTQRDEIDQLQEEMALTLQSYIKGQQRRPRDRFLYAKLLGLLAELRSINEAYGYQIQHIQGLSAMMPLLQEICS
A general note: In qHTS, concentration-response curves come from the screen itself.

Test [2] can be described thus: qHTS assay to identify small molecule antagonists of the estrogen related receptor signaling pathway with the pleiotropic PPARgamma coactivator (PGC) from Tox21 10K library - cell viability counter screen (AID 1224840; active = well fitted cell-killing curve with a large enough effect in the repeat runs, not every such curve was filed as active; note: nearly all actives have a fitted effect of over 40% in size). The essentials: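 Cell viability is measured by CellTiter-Fluor fluorescence in PGC/ERR cells that receive compounds after a 6-hour attachment period and are then incubated 17.5 hours at 37 C.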

In test [3] the target is Thyrotropin receptor (Homo sapiens) (UniProt P16473). Put plainly: qHTS assay to identify small molecule agonists of the thyroid stimulating hormone receptor (TSHR) signaling pathway (AID 1224843; calls by dose curve; note: nearly all actives have a fitted effect of over 45% in size). The essentials:
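A cell-based cAMP HTRF format was run in TSHR-transfected HEK293 cells, 800 per well. Treatment: 30 min, room temperature. Detection: 1 h with labelled cAMP and anti-cAMP cryptate. Concentration-response over 15 points, three replicates.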

Test [4] can be described thus: qHTS assay to identify small molecule agonists of H2AX (AID 1224845; active = well fitted activation curve with a large enough effect in the signal ratio in the repeat runs, not every such curve was filed as active; the % refers to the signal ratio). In a few lines: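 Phospho-H2AX Ser139 measured by HTRF (ex 320 nm; em 665 and 620 nm) after 24 hr antibody incubation. Compounds, 15 concentrations, 0.76% DMSO, were applied to CHO-K1 cells for 3hr at 37C before lysis.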
The nature of test [5]: qHTS assay to identify small molecule agonists of H2AX - cell viability counter screen (AID 1224847; calls by dose curve; note: top concentration of the series differs between compounds; nearly all actives have a fitted effect of over 30% in size). In a few lines:
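We seed wild-type CHO-K1 cells overnight, treat them for 3 hr at 37C with compounds in 15-concentration series, and quantify remaining viability by CellTiter-Glo luminescence.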

Test [6] can be described thus: qHTS RealTime-Glo MT Cell Viability Assay in HepG2 cells - 24 hour (AID 1224867). Note: nearly all actives have a fitted effect of over 50% in size. In a few lines: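 Cells + NanoLuc/prosubstrate dispensed (600 cells/well) → 5 h at 37 C/5% CO2 → compounds in DMSO transferred → 40 h incubation at 37 C, luminescence read at 0, 8, 16, 24, 32, 40 h.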
Test [7] can be described thus: qHTS RealTime-Glo MT Cell Viability Assay in HEK293 cells - 32 hour (AID 1224868). Note: top concentration of the series differs between compounds; nearly all actives have a fitted effect of over 50% in size. The essentials:
(§1)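 Tox21 10K qHTS, HEK293, 600 cells/well, RealTime-Glo reagent co-dispensed with cells; 5 h preincubation, compound by pintool, 37 C, luminescence at 0–40 h.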

The nature of test [8]: A CellTox Green Cytotoxicity Assay to monitor cytotoxicity in HEK293 cells - 0 hour (AID 1224869). Note: nearly all actives have a fitted effect of over 50% in size. In a few lines:
(§2)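 Dead-cell fluorescence measured kinetically: asymmetric cyanine dye, HEK293, 600 cells/well, 5 h settle, 23 nL cpd/DMSO, 37 C, reads 0–40 h every 8 h.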

The nature of test [9]: qHTS RealTime-Glo MT Cell Viability Assay in HepG2 cells - 40 hour (AID 1224870). Note: nearly all actives have a fitted effect of over 50% in size. In a few lines: (§3)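 Real-time viability: cells seeded at 600 per well together with NanoLuc and cell-permeant prosubstrate, compounds added after 5 h incubation. Luminescence tracked at 0, 8, 16, 24, 32 and 40 h of exposure.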
Test [10] in a line: A CellTox Green Cytotoxicity Assay to monitor cytotoxicity in HEK293 cells - 40 hour (AID 1224871). Note: nearly all actives have a fitted effect of over 45% in size. Note: potency is the fitted concentration of half-maximal effect. The essentials: as §2
Test [11] is described as follows: qHTS RealTime-Glo MT Cell Viability Assay in HEK293 cells - 16 hour (AID 1224872). In a few lines: as §1
A short description of test [12]: qHTS RealTime-Glo MT Cell Viability Assay in HepG2 cells - 8 hour (AID 1224873). Note: nearly all actives have a fitted effect of over 55% in size. In a few lines:
as §3

Test [13] can be described thus: qHTS RealTime-Glo MT Cell Viability Assay in HEK293 cells - 40 hour (AID 1224874). Note: nearly all actives have a fitted effect of over 50% in size. Particulars: RealTime-Glo luminescence; max response: stronger effect = lower value. In a few lines: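 600 HEK293 cells per well, dispensed already mixed with RealTime-Glo MT reagents. Compound dosing came 5 h later. The same wells were read for luminescence at 0, 8, 16, 24, 32 and 40 h of exposure at 37 C.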

The nature of test [14]: A CellTox Green Cytotoxicity Assay to monitor cytotoxicity in HEK293 cells - 24 hour (AID 1224875). Note: nearly all actives have a fitted effect of over 45% in size. Note: potency is the fitted concentration of half-maximal effect. In a few lines:
as §2

Test [15] in a line: qHTS assay to identify small molecule antagonists of the estrogen related receptor signaling pathway with the pleiotropic PPARgamma coactivator (PGC) from Tox21 10K library (AID 1224841; call rule not given here). The essentials:
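Cells stably carrying the PGC/ERR reporter, seeded at 2,000 per well, received pin-transferred compounds 6 h post-plating. Exposure lasted 18 h at 37 C. Signal: One-Glo luminescence.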

A short description of test [16]: qHTS assay to identify small molecule agonists of the estrogen related receptor signaling pathway with the pleiotropic PPARgamma coactivator (PGC) from Tox21 10K library (AID 1224842). Note: nearly all actives have a fitted effect of over 15% in size. In a few lines: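 Luminescence from One-Glo (30 min, room temperature) measured after PGC/ERR cells had 18 h at 37 C with pinned compound (23 nL in DMSO). Cells had been seeded at 2,000 per well and pre-incubated 6 h.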

A short description of test [17]: qHTS assay to identify small molecule agonists of the hypoxia (HIF-1) signaling pathway - cell viability counter screen (AID 1224844; calls by dose curve; note: nearly all actives have a fitted effect of over 50% in size). The essentials:
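Viability counter screen: HRE-bla ME-180 cells plated 5 hrs before compound addition, treated 17 hrs at 37C and 5% CO2, then CellTiter-Glo added after the FRET reporter read; luminescence after 30 min.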

A short description of test [18]: qHTS assay to identify small molecule agonists of the hypoxia (HIF-1) signaling pathway (AID 1224846; active = well fitted activation curve with a large enough effect in the signal ratio in the repeat runs, not every such curve was filed as active; the % refers to the signal ratio). The essentials: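 Agonist mode reporter screen. ME-180 cells stably expressing bla under HRE control received test compounds in DMSO for 17 hrs (37C, 5% CO2), and beta-lactamase activity was then detected with the CCF4-AM FRET substrate.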
Test [19] in a line: qHTS assay to identify small molecule antagonists of the estrogen related receptor (ERR) signaling pathway from Tox21 library (AID 1224848). Note: nearly all actives have a fitted effect of over 50% in size. The essentials:
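ERR cell line, 2,000 cells/well. 6 h settle, then compound (DMSO) added; 18 h at 37 C; ONE-Glo luminescence after 30 min RT.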

The nature of test [20]: qHTS assay to identify small molecule agonists of the estrogen related receptor (ERR) signaling pathway from Tox21 library (AID 1224849; calls by dose curve; note: nearly all actives have a fitted effect of over 15% in size). Particulars: ERR reporter cell line, ONE-Glo luciferase, 18 h; at 92.4 µM (top of the series) unless noted. In a few lines:
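Quantitative HTS in agonist format: NTP ERR cell line, compounds transferred in DMSO after 6 h plating, 18 h incubation at 37 C, ONE-Glo luminescence endpoint.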
% is set by controls: 0 for no effect and ±100 for the full control effect.

Chain of Thyrotropin receptor (Homo sapiens) (P16473 whole entry, looked up): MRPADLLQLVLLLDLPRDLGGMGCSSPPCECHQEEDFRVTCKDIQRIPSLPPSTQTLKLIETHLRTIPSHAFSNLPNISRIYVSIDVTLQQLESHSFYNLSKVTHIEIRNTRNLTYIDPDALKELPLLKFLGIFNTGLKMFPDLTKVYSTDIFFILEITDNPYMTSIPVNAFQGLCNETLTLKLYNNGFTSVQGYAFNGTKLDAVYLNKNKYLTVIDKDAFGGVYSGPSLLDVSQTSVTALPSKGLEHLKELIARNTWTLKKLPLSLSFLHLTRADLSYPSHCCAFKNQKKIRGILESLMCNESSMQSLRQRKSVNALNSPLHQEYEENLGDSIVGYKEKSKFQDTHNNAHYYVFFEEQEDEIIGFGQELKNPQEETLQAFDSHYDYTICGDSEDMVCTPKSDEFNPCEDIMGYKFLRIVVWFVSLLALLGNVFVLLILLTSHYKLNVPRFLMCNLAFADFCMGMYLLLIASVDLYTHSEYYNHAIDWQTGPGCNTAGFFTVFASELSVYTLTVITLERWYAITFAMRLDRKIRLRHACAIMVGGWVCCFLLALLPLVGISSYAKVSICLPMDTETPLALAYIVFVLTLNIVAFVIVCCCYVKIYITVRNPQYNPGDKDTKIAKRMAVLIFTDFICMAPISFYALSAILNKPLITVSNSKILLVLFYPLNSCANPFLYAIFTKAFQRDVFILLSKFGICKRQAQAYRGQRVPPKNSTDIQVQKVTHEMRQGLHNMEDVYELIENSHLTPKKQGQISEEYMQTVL

`CO[C@@]1(NC(=O)Cc2cccs2)C(=O)N2C(C(=O)O)=C(COC(N)=O)CS[C@@H]21`: the Potency entry in test [1], in test [7], in [8], in test [10], in [11] and in test [14] was “inactive” each time. In addition, the call in [2], in [3], in test [4], in [5], in test [6] and in test [9] was inactive. In addition, the result in [12] was inactive. For the same molecule, the max response in [13] was 0.152%.
`CCCC(=O)OC/C=C(\C)CCC=C(C)C`: the Potency entry in test [1], in test [7], in [8] and in [11] was “inactive” in each case. Moreover, the molecule was classed as inactive in test [2], in test [3], in [4], in test [5], in [6] and in [9]. Further, the result in test [12] was inactive. Further, the Potency in [10] was 49 µM (active); in test [14] it was 54.9 µM (active). In addition, the max response in test [13] is 10.7%.
For `NCC1(Cc2noc(=O)[nH]2)CCCCC1`, the Potency entry in test [1], in test [7], in test [8], in [10] and in test [11] was “inactive” each time. In addition, the molecule was called inactive in [2], in test [3], in test [5], in test [9] and in [12].
Regarding `CCCCCCCCCCCCCBr`, the molecule was classed as inactive in test [2], in [15], in test [16], in test [17], in [4] and in [18]. In addition, the outcome in test [5], in test [6], in test [9] and in [12] was inactive. Moreover, the Potency entry in test [19], in test [8], in test [10] and in test [14] was “inactive” in each case. In test [20], the activity change, positive = activation is 3.01%.
Turning to `Cn1c(=O)c2[nH]c(Br)nc2n(C)c1=O`, the call in [2], in test [3], in test [17], in test [4], in [18] and in [5] was inactive. In addition, the molecule was classed as inactive in test [6], in test [9] and in [12]. Besides, the Potency result in [7], in test [8], in test [10], in [11] and in test [14] was “inactive” in each case. In addition, the max response in test [13] was 4.15%.
Regarding `CC(C)=CCC[C@@](C)(O)[C@H]1CC=C(C)CC1`, the Potency entry in [1], in [7], in test [8], in test [10], in [11] and in test [14] was “inactive” in each case. The molecule was classed as inactive in [2], in [3], in [4], in test [5], in test [6] and in test [9]. The molecule was called inactive in test [12]. For the same molecule, the max response in [13] is -0.631%.
As for `CC(=O)CC(=O)Nc1ccc(C)cc1C`, the Potency result in test [1], in [7], in test [8], in [10], in [11] and in test [14] was “inactive” in each case. Further, the result in test [2], in test [3], in test [18], in test [5], in test [9] and in test [12] was inactive. Besides, in test [13], the max response was -1.23%.
With `O=NN(CCCl)C(=O)NC1CCCCC1`, the Potency result in test [1], in test [7], in test [10], in test [11] and in [14] was “inactive” in each case. The call in test [2], in test [3], in test [4], in test [18], in test [5] and in test [6] was inactive. For the same molecule, the molecule was called inactive in [9] and in [12]. In test [13], the max response is 1.88%.
